The values below come from PubChem BioAssay.

Molecules are shown by their SMILES. Where “and” joins values, the source holds several entries; their conditions need not be identical. Equal values may be shown once. Calls of active or inactive are those of the source.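 The calls were made as follows, unless noted: active = thallium flux through the channel raised or lowered by more than 3 SD from vehicle-only wells, actives on both sides; inactive = the rest.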

A short description of test [1]: stimulators of nuclear beta-catenin in C2C12, primary screen, imaging, WNT3A-conditioned medium, mouse C2C12, NPC library (AID 1117326; in the data active = nuclear beta-catenin stimulation mostly above about 4.2%, no sharp cut-off; inactive = mostly below about 10%). The following applies: stronger effect = higher value.
Test [2] in a line: stimulators of insulin release from INS-1E, primary screen, cell-based, 5 mM glucose, NPC library (AID 1117329;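 active = compound raises insulin release from rat beta cells at 5 mM glucose, no numeric limit stated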). The settings on record: rat INS-1E insulin secretion, at 10 µM, stronger effect = higher value.
Test [3] is described as follows: growth inhibition of GSK3B-pretreated HCT116 cells – cell-based, CellTiter-Glo, 0.2 to 20 µM (AID 1117336;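 active = compounds lowering colon cancer cell viability after pretreatment blocking the GSK3B kinase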). The settings on record: HCT116 viability after GSK3B inhibitor, at 20 µM, stronger effect = higher value. (ATP-based viability assays read luminescence as a measure of living cells.)
Test [4] can be described thus: inhibition of endothelial tube formation, primary screen, imaging, VEGF stimulated, CD31 staining, tube area, NPC library (AID 1117340;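 active = compound that reduces growth-factor-driven endothelial tube area in a mixed cell culture, no cutoff stated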). The settings on record: VEGF-stimulated ADSC/ECFC co-culture, at 10 µM, stronger effect = higher value.
A short description of test [5]: glucagon-like peptide 1 release enhancers, primary assay, NCI-H716 cell line, NPC library (AID 1117341;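 active = compound raises GLP1 secretion from the human gut endocrine cells, with no numeric limit stated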). The following applies: NCI-H716 cells, at 10 µM, stronger effect = higher value.
Test [6] is described as follows: HCT116 colon cancer cell growth inhibition, primary screen, CellTiter-Glo luminescence, NPC library (AID 1117342;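 active = compounds that lower survival of HCT116 colon cancer cells in the luminescence readout, no numeric limit stated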). The following applies: at 20 µM (top of the series).
Test [7] can be described thus: CellTiter-Glo luminescent readout of SW480 viability loss, NPC library primary (AID 1117343;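 active = compounds that lower viability of the colon cancer cells in the luminescence readout, with no numeric limit stated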). The settings on record: CellTiter-Glo luminescence; at 20 µM (top of the series).
Test [8] can be described thus: decreased DLD-1 cellular survival, CellTiter-Glo luminescent readout, NPC compound collection, primary HTS (AID 1117346;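 active = compounds that lower survival of DLD-1 colon cancer cells in the luminescence readout, no cutoff given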). The settings on record: DLD-1 viability, CellTiter-Glo luminescence; at 20 µM (top of the series).
For test [9], the target named is 6-phosphogluconate dehydrogenase, decarboxylating (Homo sapiens) (UniProt P52209). Kind of test: 6PGD enzyme inhibitors, primary screen, biochemical, human, recombinant enzyme, NADPH absorbance (AID 1159550;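 active = at least 20% inhibition of 6-phosphogluconate dehydrogenase activity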). The following applies: recombinant 6PGD, NADPH absorbance 341 nm; at 10 µM; stronger effect = higher value.
Sequence of 6-phosphogluconate dehydrogenase, decarboxylating (Homo sapiens) (P52209 whole entry, looked up): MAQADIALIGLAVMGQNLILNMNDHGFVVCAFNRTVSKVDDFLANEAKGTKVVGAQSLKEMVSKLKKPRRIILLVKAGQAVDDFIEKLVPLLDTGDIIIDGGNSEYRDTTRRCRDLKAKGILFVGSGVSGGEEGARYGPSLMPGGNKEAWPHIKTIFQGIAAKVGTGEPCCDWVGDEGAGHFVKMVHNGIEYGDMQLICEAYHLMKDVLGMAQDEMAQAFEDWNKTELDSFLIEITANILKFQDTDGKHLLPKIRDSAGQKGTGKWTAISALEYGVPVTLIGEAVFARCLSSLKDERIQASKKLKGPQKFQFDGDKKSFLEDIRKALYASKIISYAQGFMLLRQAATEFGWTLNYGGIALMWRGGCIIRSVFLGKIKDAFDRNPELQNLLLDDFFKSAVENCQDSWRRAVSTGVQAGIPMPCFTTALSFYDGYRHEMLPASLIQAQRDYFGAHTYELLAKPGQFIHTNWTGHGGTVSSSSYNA
Test [10] is described as follows: sensitizers of A549 cells to miR-34 induction, primary screen, imaging, A549 dox-inducible miR-34, nuclei and caspase counts (AID 1347080;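 active = compounds whose cell count with miR-34 switched on is under 0.7 times the count with it off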). The settings on record: A549 miR-34 inducible, Hoechst nuclei count, 48 h.
The target of test [11] is NAD(+) hydrolase SARM1 (Homo sapiens) (UniProt Q6SZW1). Kind of test: SARM1 TIR NADase inhibitors, cell lysate, NAD-Glo luminescence (AID 1508614;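 active = compound whose remaining NAD level is above about 45 nM, limit read from the data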;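 also: higher remaining NAD means stronger inhibition of SARM1 NADase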). The following applies: SAM-TIR HEK293T lysate NADase, at 1 µM, stronger effect = higher value.
Sequence of NAD(+) hydrolase SARM1 (Homo sapiens) (Q6SZW1 whole entry, looked up, the tested form may be a part): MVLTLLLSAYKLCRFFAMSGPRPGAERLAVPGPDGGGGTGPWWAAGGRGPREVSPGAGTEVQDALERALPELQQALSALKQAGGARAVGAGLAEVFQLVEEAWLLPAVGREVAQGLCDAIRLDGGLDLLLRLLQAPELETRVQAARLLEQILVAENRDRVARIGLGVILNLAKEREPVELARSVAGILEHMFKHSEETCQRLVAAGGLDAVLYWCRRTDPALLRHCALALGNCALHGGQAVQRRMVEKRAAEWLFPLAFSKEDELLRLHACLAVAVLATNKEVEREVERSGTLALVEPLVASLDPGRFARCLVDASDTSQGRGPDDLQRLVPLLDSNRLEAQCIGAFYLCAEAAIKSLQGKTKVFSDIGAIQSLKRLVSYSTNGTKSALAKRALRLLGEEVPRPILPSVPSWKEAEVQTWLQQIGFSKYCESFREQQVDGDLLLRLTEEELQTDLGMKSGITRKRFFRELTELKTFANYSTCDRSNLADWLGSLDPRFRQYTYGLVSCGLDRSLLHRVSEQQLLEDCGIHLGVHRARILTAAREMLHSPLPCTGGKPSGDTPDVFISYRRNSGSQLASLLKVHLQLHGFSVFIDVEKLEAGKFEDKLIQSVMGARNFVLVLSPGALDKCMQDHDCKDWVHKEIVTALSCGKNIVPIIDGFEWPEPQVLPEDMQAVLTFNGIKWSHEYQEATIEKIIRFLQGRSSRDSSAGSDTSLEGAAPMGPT
Test [12] deals with Mitogen-activated protein kinase 7 (Homo sapiens) (UniProt Q13164). Kind of test: ERK5 transactivation activators in reporter cells, primary screen, cell-based, HTS (AID 1508626;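 active = luciferase signal above three times the same-plate solvent-only control wells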;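 also: luciferase driven by Gal4-ERK5 fusion binding five Gal4 sites before minimal TATA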). The following applies: HeLa Gal4-ERK5 transactivation, 18 h, at 5 µM, stronger effect = higher value.
Sequence of Mitogen-activated protein kinase 7 (Homo sapiens) (Q13164 whole entry, looked up, the tested form may be a part): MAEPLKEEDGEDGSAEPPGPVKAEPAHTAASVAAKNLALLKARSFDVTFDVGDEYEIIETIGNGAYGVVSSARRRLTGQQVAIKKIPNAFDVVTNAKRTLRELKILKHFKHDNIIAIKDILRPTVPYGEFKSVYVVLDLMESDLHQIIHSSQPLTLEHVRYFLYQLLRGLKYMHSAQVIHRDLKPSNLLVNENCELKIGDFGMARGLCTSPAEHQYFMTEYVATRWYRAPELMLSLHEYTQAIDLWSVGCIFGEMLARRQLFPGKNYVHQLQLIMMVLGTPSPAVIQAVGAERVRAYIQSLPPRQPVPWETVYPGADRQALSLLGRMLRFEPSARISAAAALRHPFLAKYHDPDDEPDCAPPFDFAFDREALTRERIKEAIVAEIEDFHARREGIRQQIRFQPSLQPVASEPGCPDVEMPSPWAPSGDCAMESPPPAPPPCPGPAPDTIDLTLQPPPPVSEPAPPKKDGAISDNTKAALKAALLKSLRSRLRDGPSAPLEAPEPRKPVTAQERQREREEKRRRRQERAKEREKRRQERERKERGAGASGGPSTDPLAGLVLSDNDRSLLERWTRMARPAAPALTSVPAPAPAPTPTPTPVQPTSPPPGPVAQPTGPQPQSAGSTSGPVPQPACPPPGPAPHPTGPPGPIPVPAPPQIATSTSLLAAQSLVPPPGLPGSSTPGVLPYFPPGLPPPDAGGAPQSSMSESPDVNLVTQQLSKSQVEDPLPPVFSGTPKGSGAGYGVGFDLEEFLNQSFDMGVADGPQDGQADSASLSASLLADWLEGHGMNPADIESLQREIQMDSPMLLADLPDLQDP
The test system of a further test is F380Y. In words: modulators of BK channel variants, profiling panel, selectivity assay, cell-based, U2OS BacMam, thallium flux, beta subunits (AID 1259406).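 Also: initial slope of Thallos dye fluorescence rise after thallium is added; log ratio against the mean of 0.3% DMSO vehicle wells on the same plate.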 The settings on record: at 30 µM.
In a further test the test system is F380Y/beta2Delta. Described as above. The settings on record: at 30 µM.
For test [13], the target named is Calcium-activated potassium channel subunit alpha-1 (Homo sapiens) + Leucine-rich repeat-containing protein 26 (Homo sapiens) (UniProt Q12791+Q2I0M4). Described as above. The following applies: F380Y/Slo1WT/gamma1, at 30 µM.
Sequence of Calcium-activated potassium channel subunit alpha-1 (Homo sapiens) + Leucine-rich repeat-containing protein 26 (Homo sapiens) (Q2I0M4 whole entry, looked up, one chain of several): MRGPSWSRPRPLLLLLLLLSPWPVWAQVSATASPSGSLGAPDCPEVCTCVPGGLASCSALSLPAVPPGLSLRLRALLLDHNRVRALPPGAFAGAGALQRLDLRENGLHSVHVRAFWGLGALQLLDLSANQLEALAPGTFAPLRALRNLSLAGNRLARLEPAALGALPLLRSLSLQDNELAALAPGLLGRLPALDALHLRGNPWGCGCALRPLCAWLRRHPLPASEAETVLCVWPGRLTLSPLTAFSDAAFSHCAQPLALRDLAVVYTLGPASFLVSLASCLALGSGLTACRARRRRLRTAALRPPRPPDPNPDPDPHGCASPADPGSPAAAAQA
A further test has as its system R275C. The test is described as above. The following applies: at 30 µM.
The test system of another test is R275C/beta1. The test is described as above. The settings on record: at 30 µM.
For another test, the system named is R275C/beta2Delta. The test is described as above. The following applies: at 30 µM.
Test [14] in a line: differential killing of epithelial or mesenchymal cells, primary screen, imaging, PC-3E GFP, TEM4-18 mCherry, co-culture (AID 1345086;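 active = compounds killing one labelled cell type while sparing the other, by normalised counts and ratio limits, not self-fluorescent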;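 also: cells exposed to compound for 72 h before imaging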;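 as to red/green cell ratio (normalised): normalised mesenchymal count divided by normalised epithelial count so high means epithelial killing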). The settings on record: imaging cell counts, at 1 µM.
The nature of test [15]: survival rescue of mitochondrial mutant cells in low glucose, primary screen, MELAS cybrids, Rieske KO mouse fibroblasts, CellTiter-Glo (AID 1508586;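 active = mean z-score across replicates of 1.96 or higher in either the MELAS or the Rieske mutant cell line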;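 also: z relative to plate mean and SD of compound and empty wells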).
Setting [16] is: stronger effect = lower value, cell number ratio, induced over uninduced.
Where [17] appears, read: measured here: relative caspase fold change +Dox/-Dox.
Setting [18] is: measured here: total cells with miR-34 induction, stronger effect = lower value.
[19] abbreviates: measured here: total cells without miR-34 induction.
The mark [20] stands for this setting: MELAS cybrid survival, CellTiter-Glo 48 h, stronger effect = higher value.
[21] abbreviates: Rieske KO mouse fibroblast survival, CellTiter-Glo 72 h.

In the case of `CC1=C(C(=O)O)N2C(=O)[C@@H](NC(=O)[C@H](N)c3ccccc3)[C@H]2SC1`, the nuclear beta-catenin stimulation was 3.8% (inactive) in test [1] (at 10 µM) and 0.2% in test [1] (stimulation, at 2 µM). The insulin secretion stimulation in test [2] is -0.9% (inactive). Moreover, the viability decrease in test [3] was 7.2% (inactive). Moreover, the tube area decrease in test [4] is -2.6% (inactive). Moreover, in test [5], the GLP1 secretion stimulation is 22.8% (active). Moreover, the inhibition of viability in test [6] was 24.3% (inactive). Further, the figures for the viability decrease (inhibition) in test [7] and in test [8] were 44.6% (inactive) and 11.8% (inactive), respectively. Also, the inhibition in test [9] is 8.67% (inactive). The fold change in test [10] (setting [16]) was 0.846 (inactive); in test [10] (setting [17]), 1.36. Moreover, the cell count amounted to 9200 in test [10] (setting [18]) and 10900 in test [10] (setting [19]). The remaining NAD in test [11] was 10 nM (inactive). Besides, in test [12], the luciferase signal is 40 AU (inactive). Moreover, the log fold change Tl+ flux in the test on F380Y was -0.036 (inactive); with F380Y/beta2Delta, -0.0767 (inactive); in test [13], -0.0298 (inactive); in the test on R275C it was -0.0778 (inactive); in the test on R275C/beta1, -0.0268 (inactive); with R275C/beta2Delta, -0.026 (inactive).
With `c1ccc2c(CC3=NCCN3)cccc2c1`, the nuclear beta-catenin stimulation is 0.4% (inactive) in test [1] (at 10 µM) and 1.1% in test [1] (stimulation, at 2 µM). For the same compound, the insulin secretion stimulation in [2] is -1.7% (inactive). In addition, the viability decrease in test [3] is -2.25% (inactive). For the same compound, the tube area decrease in [4] is 20.2% (inactive). Also, in [5], the GLP1 secretion stimulation is 2.8% (inactive). In addition, the inhibition of viability in test [6] was -0.7% (inactive). In addition, the viability decrease (inhibition) in test [7] is 19.7% (inactive); in test [8], 8% (inactive). In addition, the inhibition in test [9] was -9.35% (inactive). Also, the red/green cell ratio (normalised) in test [14] (actives lie on both sides, counts scaled to control wells, 1 = unselective) was 0.84 (inactive). Also, the normalised cell number in test [14] (measured here: epithelial PC-3E GFP cell survival) was 1.03; in test [14] (measured here: mesenchymal TEM4-18 mCherry cell survival) it was 0.86. Besides, the z-score was -0.272 (inactive) and 0.214 (inactive) and 0.142 (inactive) in test [15] (setting [20]); -0.0845 and -0.183 and -0.115 in [15] (setting [21]). Also, in test [11], the remaining NAD was 10 nM (inactive). Further, the luciferase signal in test [12] is 44 AU (inactive). In addition, the log fold change Tl+ flux was -0.0182 (inactive) in the test on F380Y; -0.014 (inactive) in the test on F380Y/beta2Delta; 0.0291 (inactive) in test [13]; -0.0401 (inactive) in the test on R275C; -0.0378 (inactive) in the test on R275C/beta1; 0.00508 (inactive) in the test with R275C/beta2Delta.
Take `Cc1cccc(CN2CCN(C(c3ccccc3)c3ccc(Cl)cc3)CC2)c1` (centres undefined): the nuclear beta-catenin stimulation in test [1] (at 10 µM) is 5.6% (inactive); in [1] (stimulation, at 2 µM), -0.6%. Moreover, the insulin secretion stimulation in test [2] was -1.7% (inactive). Moreover, the viability decrease in test [3] is 77.3% (active). Also, the tube area decrease in [4] was 33.4% (inactive). Further, the GLP1 secretion stimulation in [5] is -2.1% (inactive). Further, the inhibition of viability in test [6] was 83.5% (active). The values for the viability decrease (inhibition) in [7] and in test [8] were 116% (active) and 87.8% (active), respectively. Besides, the inhibition in [9] is -14.5% (inactive). For the same compound, the fold change was 0.91 (inactive) and 0.869 (inactive) and 0.905 (inactive) in test [10] (setting [16]); 2.01 and 1.32 and 1.69 in test [10] (setting [17]). Also, the cell count in [10] (setting [18]) was 8220 and 9250 and 10600; in [10] (setting [19]) it was 9040 and 10700 and 11700. The figures for the z-score in [15] (setting [20]) and in [15] (setting [21]) were -0.845 (inactive) and -0.151, respectively. The remaining NAD in test [11] was 10 nM (inactive). For the same compound, the luciferase signal in test [12] is 96 AU (inactive). For the same compound, the log fold change Tl+ flux in the test with F380Y was 0.0137 (inactive); in the test with F380Y/beta2Delta, 0.0401 (inactive); in [13], -0.0345 (inactive); in the test on R275C, 0.00971 (inactive); in the test on R275C/beta1 it was -0.0498 (inactive); in the test on R275C/beta2Delta it was 0.0052 (inactive).

A word on the inhibition: it is the relative decrease from the control value, in per cent.
